# In PubChem BioAssay AID1645838 (ICCB-Longwood Screening Facility, Harvard Medical School, 2021):
# Values joined by “and” are separate entries in the source; they are usually repeats but may differ in a detail not shown here. Identical values can stand only once. Hit rate of the full screen: of about 2,000 compounds, about 100 (5%) were called active. The sample holds actives, similar compounds and a random draw of the others, so the mix is not that of the screen. No stated cut-off is given here; in the data, active means z-score above about 2; inactive means the rest.
# Assay: modulators of mitochondrial supercomplex assembly, cell-based, luminescence, Hoechst nuclei count (AID 1645838);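 further: control cybrid cells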;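 on z-score: higher means more mitochondrial supercomplex formation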
# Conditions: Cells, luminescence/Hoechst cell count ratio, supercomplex reporter; for z-score: stronger effect = higher value; for cell count: measured here: cell number, Hoechst nuclei count
# [1] = library stock concentration (final well concentration not given) 80 uM
# [2] = library stock concentration (final well concentration not given) 400 uM
# [3] = library stock concentration (final well concentration not given) 46 uM
# [4] = library stock concentration (final well concentration not given) 278 uM
# [5] = library stock concentration (final well concentration not given) 1.67 mM
# [6] = library stock concentration (final well concentration not given) 10 mM
# [7] = library stock concentration (final well concentration not given) 2 mM
structure (smiles),measurement,setting,value
CCCCC[C@H](O)/C=C/[C@@H]1[C@H](CCCCCCC(=O)O)[C@@H](O)C[C@H]1O,z-score,,0.0726 (inactive)
same,cell count,,4940
CCN(CC)c1ccc(C2=C(Cl)C(=O)c3ncccc3C2=O)cc1,z-score,,-0.697 (inactive)
same,cell count,,3780
c1nc2nc(Nc3ccc(N4CCOCC4)cc3)nc(NC3CCCCC3)c2[nH]1,outcome,library stock 2 mM,inactive; censored for cell count
same,outcome,library stock 10 mM,inactive; censored for cell count
same,z-score,[1],-0.0131 (inactive)
same,z-score,[2],1.19 (inactive)
same,cell count,[1],4690
same,cell count,[2],2200
Cc1cc(N2CCOCC2)ccc1Nc1nc(NC2CCCCC2)c2[nH]cnc2n1,z-score,[3],-0.914 (inactive)
same,z-score,[4],-0.363 (inactive)
same,z-score,[5],3.33 (active)
same,z-score,[6],3.68 (active)
same,cell count,[3],7450
same,cell count,[4],5730
same,cell count,[5],2040
same,cell count,[6],2130
c1ccc2c(Oc3nc(Nc4ccc(N5CCOCC5)cc4)c4ncn(C5CCCCC5)c4n3)cccc2c1,z-score,,-0.437 (inactive)
same,cell count,,5560
NC(N)=NN=Cc1ccc(Cl)c(Cl)c1,z-score,[1],-0.108 (inactive)
same,z-score,[2],0.196 (inactive)
same,z-score,[7],-0.953 (inactive)
same,z-score,[6],-0.658 (inactive)
same,cell count,[1],5310
same,cell count,[2],4750
same,cell count,[7],4910
same,cell count,[6],4260
CCCCC[C@H](O)/C=C/[C@H]1[C@H](O)CC(=O)[C@@H]1CCCCCCC(=O)NCCO,z-score,,0.115 (inactive)
same,cell count,,5420
NC1=NC(=O)/C(=C/c2ccc(O)cc2)S1,z-score,,0.333 (inactive)
same,cell count,,5020
CCCCCCCC/C=C\CCCCCCCC(=O)OCC(O)COP(=O)(O)O (stereo not given),z-score,,-0.58 (inactive)
same,cell count,,5650
O=C(O)CCC/C=C\C[C@@H]1[C@@H](/C=C/[C@@H](O)COc2cccc(C(F)(F)F)c2)[C@H](O)C[C@@H]1O,z-score,,-0.654 (inactive)
same,cell count,,5730
Cc1ccc(COC(=O)N2CCC(CNc3ncccn3)C(F)C2)cc1 (stereo not given),z-score,[1],-0.136 (inactive)
same,z-score,[2],0.087 (inactive)
same,z-score,[7],-0.148 (inactive)
same,z-score,[6],-0.243 (inactive)
same,cell count,[1],5400
same,cell count,[2],5130
same,cell count,[7],5140
same,cell count,[6],5210
O=C(O)c1ccc(-c2c[nH]c3ncc(-c4ccccc4)cc23)cc1C1CCCC1,z-score,[3],-0.226 (inactive)
same,z-score,[4],-0.179 (inactive)
same,z-score,[5],-0.154 (inactive)
same,z-score,[6],2.58 (active)
same,cell count,[3],6280
same,cell count,[4],6090
same,cell count,[5],5580
same,cell count,[6],1970
CCCS(=O)(=O)Nc1ccc(F)c(C(=O)c2c[nH]c3ncc(-c4ccc(Cl)cc4)cc23)c1F,z-score,[1],-0.652 (inactive) and -0.181 (inactive)
same,z-score,[2],-0.587 (inactive) and -0.185 (inactive)
same,z-score,[7],-0.572 (inactive) and -0.608 (inactive)
same,z-score,[6],0.969 (inactive) and -0.885 (inactive)
same,cell count,[1],4780 and 6010
same,cell count,[2],4780 and 5900
same,cell count,[7],4410 and 5850
same,cell count,[6],2140 and 5020
Cn1cc(C=C2C(=O)Nc3cccnc32)c2ccccc21,z-score,[1],-0.136 (inactive)
same,z-score,[2],-0.0135 (inactive)
same,z-score,[7],-0.221 (inactive)
same,z-score,[6],-0.519 (inactive)
same,cell count,[1],5300
same,cell count,[2],5320
same,cell count,[7],5410
same,cell count,[6],4520
Cn1c(SCC(=O)N2CCCC2C(=O)Nc2ccccc2-c2ccccc2)nc2ccccc21 (stereo not given),z-score,[1],-0.422 (inactive)
same,z-score,[2],-0.389 (inactive)
same,z-score,[7],-0.142 (inactive)
same,z-score,[6],-0.283 (inactive)
same,cell count,[1],5510
same,cell count,[2],5800
same,cell count,[7],5780
same,cell count,[6],5710
CC(C)CCOc1ccc(NC(=S)Nc2ccc(OCCC(C)C)cc2)cc1,z-score,,-0.0536 (inactive)
same,cell count,,5220
Cc1nc2ccc(-n3ncc(C(=O)c4cc5ccccc5[nH]4)c3N)cc2[nH]1,z-score,[1],-0.114 (inactive)
same,z-score,[2],-0.221 (inactive)
same,z-score,[7],-0.0631 (inactive)
same,z-score,[6],5.29 (active)
same,cell count,[1],5810
same,cell count,[2],5920
same,cell count,[7],5510
same,cell count,[6],3410
CCCCC[C@H](O)/C=C/[C@H]1[C@H](O)CC(=O)[C@@H]1C/C=C\CCCC(=O)OCC(O)CO (stereo not given in full),z-score,,0.364 (inactive)
same,cell count,,5190
CCCNC1CCc2nc(N)sc2C1 (stereo not given),z-score,[1],-0.399 (inactive)
same,z-score,[2],-0.375 (inactive)
same,z-score,[7],-0.412 (inactive)
same,z-score,[6],-0.168 (inactive)
same,cell count,[1],6960
same,cell count,[2],6720
same,cell count,[7],6830
same,cell count,[6],6380
CCOc1ccc(S(=O)(=O)N(CC(=O)N=Nc2c(O)[nH]c3ccccc23)c2ccccc2)cc1,outcome,library stock 10 mM,inactive; censored for cell count
same,z-score,[1],0.0734 (inactive)
same,z-score,[2],0.0751 (inactive)
same,z-score,[7],0.419 (inactive)
same,cell count,[1],5190
same,cell count,[2],5160
same,cell count,[7],4350
CC/C=C\C/C=C\C/C=C\C/C=C\CCCCC(=O)OCC,z-score,,-0.596 (inactive)
same,cell count,,5380
Nc1nccc2c1ncn2C1C=C(CO)C(O)C1O (stereo not given),outcome,library stock 10 mM,inactive; censored for cell count
same,z-score,[3],-0.246 (inactive)
same,z-score,[4],0.747 (inactive)
same,z-score,[5],2.95 (active)
same,cell count,[3],5790
same,cell count,[4],4240
same,cell count,[5],1810
CCCCCCCCCCCC(=O)NC[C@]1(C)CCC[C@]2(C)c3ccc(C(C)C)cc3CC[C@@H]12,z-score,,0.0192 (inactive)
same,cell count,,4880
CCCCCCCCCCCCCCCC(=O)OC[C@@H](O)COP(=O)(O)O,z-score,,0.759 (inactive)
same,cell count,,4710
CC(=O)O[C@@]12C[C@@H](C)[C@@]3(O)[C@@H](C=C(CO)C[C@]4(O)C(=O)C(C)=C[C@@H]34)[C@@H]1C2(C)C,z-score,,2.36 (active)
same,cell count,,5140
CCCCC[C@H](O)/C=C/[C@H]1C=CC(=O)[C@@H]1CCCCCCC(=O)O,z-score,,0.664 (inactive)
same,cell count,,4830
